From PubChem BioAssay (Tox21)
Results filed as inconclusive are left out. The source made the active and inactive calls. Unless noted, the call rests on the fitted dose curve; in most records, active means well fitted curve in the direction sought with a large enough effect in the repeat runs; inconclusive means weak or mixed curves; inactive means no such curve, though single readings can be large; an effect the other way counts as inactive or inconclusive.

Experiments:
[1] = qHTS assay to identify small molecule agonists of the TGF-beta/Smad signaling pathway (AID 1346859; active means well fitted activation curve with a large enough effect in the signal ratio in the repeat runs, not every such curve was filed as active; the % refers to the signal ratio; further: series mostly up to about 77 µM)
Outline: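 Dual-wavelength fluorescence (460/530 nm emission) quantified beta-lactamase expression under the Smad binding element in HEK 293T cells following 5 hr compound treatment at 37 C.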

[2] = target: Thyrotropin-releasing hormone receptor (Homo sapiens) (UniProt P34981); assay: qHTS assay to identify small molecule antagonists of the thyrotropin-releasing hormone receptor (TRHR) signaling pathway (AID 1346877; active means well fitted inhibition curve with a large enough effect in the repeat runs, not every such curve was filed as active; further: series mostly up to about 51 µM)
Outline: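 Screening used HEK293 cells engineered with TRHR, with a brief 5 min room-temperature compound exposure preceding addition of TRH to 1 nM. The read-out was kinetic calcium-dye fluorescence, concentration-response from 15 doses in triplicate.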

[3] = Human pregnane X receptor (PXR) small molecule agonists, qHTS cell viability counter screen (AID 1346977); further: nearly all actives have a fitted effect of over 50% in size
Outline: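 HepG2 cells stably carrying the PXR-Luc reporter are cultured with 5% charcoal-stripped FBS and treated with compounds for 24hr. CellTiter-Fluor is added at 23hr and fluorescence is read after 1hr.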

[4] = Caspase-3/7 induction in HepG2 cells by small molecules, qHTS assay (AID 1346978); further: nearly all actives have a fitted effect of over 15% in size
Outline: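 Wild-type HepG2 cells, 2,000/well, settled 5 hr at 37 C and 5% CO2, then compound-treated for 17 hr; caspase-3/7 activity read by luminescent Caspase-Glo 3/7 after 30 min at room temperature.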

[5] = Caspase-3/7 induction in CHO-K1 cells by small molecules, qHTS cell viability counter screen (AID 1346979); further: nearly all actives have a fitted effect of over 35% in size
Outline: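 Seeding: 1,500 CHO-K1 cells/well. Rest: 5hr, 37C. Treatment: compounds in DMSO, 16hr. Read: CellTiter-Fluor, 1hr, fluorescence.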

[6] = Caspase-3/7 induction in HepG2 cells by small molecules, qHTS cell viability counter screen (AID 1346981); further: series mostly up to about 92 µM; nearly all actives have a fitted effect of over 30% in size
Outline: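 Multiplexed with the caspase-3/7 assay: HepG2 cells, 16 hr compound treatment, CellTiter-Fluor viability detection by fluorescence.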

[7] = target: Nuclear receptor subfamily 1 group I member 2 (Homo sapiens) (UniProt O75469); assay: Human pregnane X receptor (PXR) small molecule agonists, qHTS assay (AID 1346982); further: nearly all actives have a fitted effect of over 35% in size; further: potency means the concentration at half of the fitted maximal effect
Outline: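 We seeded PXR-Luc HepG2 cells in assay medium containing 5% charcoal-stripped FBS, added compounds 5 hr later, incubated 24 hr, and read luminescence with ONE-Glo reagent.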

[8] = target: Cytochrome P450 2D6 (Homo sapiens) (UniProt P10635); assay: Cytochrome P450 Family 2 Subfamily D Member 6 (CYP2D6) small molecule antagonists: luciferase reporter qHTS assay (AID 1671196); further: nearly all actives have a fitted effect of over 50% in size; further: potency means the concentration at half of the fitted maximal effect; on activity change, negative = inhibition: series mostly up to about 120 µM
Outline: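 Luminescence (RLU), read 20 min after detection reagent, indicated CYP2D6 conversion of proluciferin to luciferin during a 1 h NADPH-dependent reaction at room temperature.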

[9] = target: Cytochrome P450 2C19 (Homo sapiens) (UniProt P33261); assay: Cytochrome P450 Family 2 Subfamily C Member 19 (CYP2C19) small molecule antagonists: luciferase reporter qHTS assay (AID 1671197); further: nearly all actives have a fitted effect of over 65% in size; further: potency means the concentration at half of the fitted maximal effect; on activity change, negative = inhibition: series mostly up to about 120 µM
Outline: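 Light output is proportional to CYP2C19 activity: proluciferin substrate is converted to luciferin, then detected by a luciferin detection reagent that also stops the 1 h, 37C NADPH-driven reaction. Ketoconazole serves as positive control.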

[10] = target: Cytochrome P450 2C9 (Homo sapiens) (UniProt P11712); assay: Cytochrome P450 Family 2 Subfamily C Member 9 (CYP2C9) small molecule antagonists: luciferase reporter qHTS assay (AID 1671198); further: nearly all actives have a fitted effect of over 50% in size; further: potency means the concentration at half of the fitted maximal effect; on activity change, negative = inhibition: series mostly up to about 120 µM
Outline: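 P450-Glo proluciferin substrate with CYP2C9 enzyme; 10 min RT preincubation, then NADPH regeneration 1 h at 37C; luciferin detection reagent 20 min RT, luminescence in relative luminescence units.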

[11] = target: Voltage-gated inwardly rectifying potassium channel KCNH2 (Homo sapiens) (UniProt Q12809); assay: Human Ether-a-go-go-Related Gene (hERG) channel small molecule antagonists: fluorescence cell-based qHTS assay (AID 1671200);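 further: hERG-expressing U2OS cells given a thallium stimulus after FluxOR II dye loading; series mostly up to about 77 µM; nearly all actives have a fitted effect of over 50% in size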
Outline: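 First, 1000 cells per well are seeded and cultured overnight at 37 C. Next, FluxOR II dye is loaded for 1 h at room temperature, protected from light. After 10 more minutes, stimulus is added and fluorescence is read.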

[12] = target: Cytochrome P450 3A4 (Homo sapiens) (UniProt P08684); assay: Cytochrome P450 Family 3 Subfamily A Member 4 (CYP3A4) small molecule antagonists: luciferase reporter qHTS assay (AID 1671201); further: nearly all actives have a fitted effect of over 50% in size; further: potency means the concentration at half of the fitted maximal effect; on activity change, negative = inhibition: series mostly up to about 120 µM
Outline: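 Enzyme and proluciferin substrate are mixed with test chemicals for 10 min, then NADPH regeneration system drives turnover for 1 h at room temperature. A detection reagent halts the reaction; luminescence after 20 min gives relative activity.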

[13] = Caspase-3/7 induction in CHO-K1 cells by small molecules, qHTS assay (AID 1346980); further: nearly all actives have a fitted effect of over 15% in size
Outline: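 Wild-type CHO-K1 cells exposed to compounds for 17hr at 37 C, 5% CO2. Caspase-3/7 activity then measured by Caspase-Glo 3/7 luminescence after 30min at room temperature.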

[14] = target: Nuclear receptor subfamily 1 group I member 2 (Rattus norvegicus) (UniProt Q9R1A7); assay: Rat pregnane X receptor (rPXR) activation by small molecules, qHTS assay (AID 1346983); conditions: rPXR luciferase reporter cells, One-Glo luminescence, 24 h; stronger effect = higher value; further: nearly all actives have a fitted effect of over 20% in size
Outline: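 Cell-based rPXR activation assay: rPXR cells, 2,000 per well, rested 5hr at 37 C, then exposed to compounds in DMSO for 24 hr at 37 C. Luciferase activity read by One-Glo luminescence after 30 min at room temperature.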

[15] = target: Nuclear receptor subfamily 1 group I member 2 (Homo sapiens) (UniProt O75469); assay: CYP3A4 induction through human pregnane X receptor (PXR) by small molecules, qHTS assay (AID 1346984); further: nearly all actives have a fitted effect of over 40% in size
Outline: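 qHTS, concentration-response format: HepG2 DPX-2 line, PXR/CYP3A4-luc. Exposure 24 h, 37C. Substrate Luciferin-IPA 3uM final, 3 h. Detection One-Glo, 30 min RT.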

[16] = target: Nuclear receptor subfamily 1 group I member 2 (Homo sapiens) (UniProt O75469); assay: Human pregnane X receptor (PXR) activation by small molecules, qHTS assay (AID 1346985); further: nearly all actives have a fitted effect of over 40% in size
Outline: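 DPX-2 cells (HepG2 co-transfected with a PXR response element and a CYP3A4-promoter luciferase construct) were seeded at 2,000 per well, rested 5 hr at 37C, then exposed to DMSO-dissolved compounds for 24 hr. Activation was read as luciferase luminescence.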

[17] = target: Cytochrome P450 1A2 (Homo sapiens) (UniProt P05177); assay: Cytochrome P450 Family 1 Subfamily A Member 2 (CYP1A2) small molecule antagonists: luciferase reporter qHTS assay (AID 1671199)
Outline: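 CYP1A2 turnover of a luminogenic substrate was quantified after 1 h with NADPH regeneration at room temperature. Furafylline served as positive control.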
On the % scale 0 is the no-effect control and ±100 the full control effect.

Voltage-gated inwardly rectifying potassium channel KCNH2 (Homo sapiens), sequence (Q12809 whole entry, looked up): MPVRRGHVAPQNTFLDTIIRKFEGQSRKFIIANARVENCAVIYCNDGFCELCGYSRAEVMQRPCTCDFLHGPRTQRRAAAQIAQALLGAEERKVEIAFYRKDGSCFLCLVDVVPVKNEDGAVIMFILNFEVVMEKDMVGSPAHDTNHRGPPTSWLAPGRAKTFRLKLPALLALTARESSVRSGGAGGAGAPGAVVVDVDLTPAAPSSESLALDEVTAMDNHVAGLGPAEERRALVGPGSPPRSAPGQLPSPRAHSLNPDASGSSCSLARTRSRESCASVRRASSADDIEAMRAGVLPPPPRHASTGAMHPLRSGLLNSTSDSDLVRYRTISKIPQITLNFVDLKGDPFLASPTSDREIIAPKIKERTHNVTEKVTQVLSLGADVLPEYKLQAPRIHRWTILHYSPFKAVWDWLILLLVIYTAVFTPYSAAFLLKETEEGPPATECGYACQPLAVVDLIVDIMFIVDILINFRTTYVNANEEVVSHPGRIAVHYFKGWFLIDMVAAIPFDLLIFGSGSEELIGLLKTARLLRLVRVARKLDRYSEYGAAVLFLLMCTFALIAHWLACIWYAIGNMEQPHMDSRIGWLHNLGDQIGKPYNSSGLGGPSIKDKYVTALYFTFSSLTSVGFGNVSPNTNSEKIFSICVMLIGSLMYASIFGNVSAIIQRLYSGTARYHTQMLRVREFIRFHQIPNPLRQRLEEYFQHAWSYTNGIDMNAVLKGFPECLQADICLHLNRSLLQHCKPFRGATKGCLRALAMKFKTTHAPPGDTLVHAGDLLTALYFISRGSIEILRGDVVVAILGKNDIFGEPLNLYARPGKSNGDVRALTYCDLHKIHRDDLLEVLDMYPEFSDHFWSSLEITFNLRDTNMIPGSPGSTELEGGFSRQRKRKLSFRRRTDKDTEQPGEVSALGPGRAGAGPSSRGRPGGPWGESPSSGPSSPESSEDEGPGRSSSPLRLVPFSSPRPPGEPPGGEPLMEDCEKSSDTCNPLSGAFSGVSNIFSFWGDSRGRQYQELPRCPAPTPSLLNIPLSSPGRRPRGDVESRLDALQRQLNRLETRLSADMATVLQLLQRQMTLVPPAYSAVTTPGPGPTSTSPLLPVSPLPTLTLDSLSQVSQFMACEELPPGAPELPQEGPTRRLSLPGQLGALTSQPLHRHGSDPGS
Cytochrome P450 2C19 (Homo sapiens), sequence (P33261 whole entry, looked up): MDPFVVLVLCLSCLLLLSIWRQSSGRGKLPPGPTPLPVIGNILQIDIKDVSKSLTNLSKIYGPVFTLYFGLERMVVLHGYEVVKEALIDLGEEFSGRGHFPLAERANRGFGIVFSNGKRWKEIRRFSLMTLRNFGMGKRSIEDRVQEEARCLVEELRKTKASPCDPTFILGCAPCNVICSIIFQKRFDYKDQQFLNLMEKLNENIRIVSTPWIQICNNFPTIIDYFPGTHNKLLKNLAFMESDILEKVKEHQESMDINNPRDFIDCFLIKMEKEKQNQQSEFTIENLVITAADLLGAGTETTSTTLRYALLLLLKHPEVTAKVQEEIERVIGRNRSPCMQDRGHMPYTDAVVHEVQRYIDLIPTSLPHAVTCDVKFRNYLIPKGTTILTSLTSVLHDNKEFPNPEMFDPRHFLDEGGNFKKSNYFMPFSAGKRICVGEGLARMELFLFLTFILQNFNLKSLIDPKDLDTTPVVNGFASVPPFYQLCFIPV
Cytochrome P450 2C9 (Homo sapiens), sequence (P11712 whole entry, looked up): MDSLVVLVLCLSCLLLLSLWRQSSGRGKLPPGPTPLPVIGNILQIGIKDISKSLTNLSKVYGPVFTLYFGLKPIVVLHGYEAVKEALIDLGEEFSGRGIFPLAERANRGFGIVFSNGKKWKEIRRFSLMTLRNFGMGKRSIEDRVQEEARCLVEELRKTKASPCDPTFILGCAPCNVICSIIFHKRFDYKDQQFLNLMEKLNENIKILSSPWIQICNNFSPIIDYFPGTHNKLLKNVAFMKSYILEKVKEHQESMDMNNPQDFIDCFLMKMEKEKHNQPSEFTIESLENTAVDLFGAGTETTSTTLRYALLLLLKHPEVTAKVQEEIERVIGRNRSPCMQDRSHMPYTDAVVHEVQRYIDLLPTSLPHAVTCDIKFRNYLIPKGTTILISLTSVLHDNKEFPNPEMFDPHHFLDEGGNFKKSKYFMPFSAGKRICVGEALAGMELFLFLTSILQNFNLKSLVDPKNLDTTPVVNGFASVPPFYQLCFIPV
Nuclear receptor subfamily 1 group I member 2 (Homo sapiens), sequence (O75469 whole entry, looked up): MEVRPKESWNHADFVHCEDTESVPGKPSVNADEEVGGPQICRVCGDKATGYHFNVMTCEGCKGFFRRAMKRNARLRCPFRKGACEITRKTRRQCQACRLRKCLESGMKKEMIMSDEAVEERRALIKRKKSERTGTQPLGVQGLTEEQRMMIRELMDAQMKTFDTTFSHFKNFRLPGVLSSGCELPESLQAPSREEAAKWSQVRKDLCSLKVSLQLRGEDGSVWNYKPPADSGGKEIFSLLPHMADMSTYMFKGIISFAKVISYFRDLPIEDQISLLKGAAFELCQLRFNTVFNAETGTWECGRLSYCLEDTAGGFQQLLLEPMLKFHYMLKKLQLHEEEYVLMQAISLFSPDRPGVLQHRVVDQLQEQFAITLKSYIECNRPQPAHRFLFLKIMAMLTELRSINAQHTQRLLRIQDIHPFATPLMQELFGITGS
Cytochrome P450 3A4 (Homo sapiens), sequence (P08684 whole entry, looked up): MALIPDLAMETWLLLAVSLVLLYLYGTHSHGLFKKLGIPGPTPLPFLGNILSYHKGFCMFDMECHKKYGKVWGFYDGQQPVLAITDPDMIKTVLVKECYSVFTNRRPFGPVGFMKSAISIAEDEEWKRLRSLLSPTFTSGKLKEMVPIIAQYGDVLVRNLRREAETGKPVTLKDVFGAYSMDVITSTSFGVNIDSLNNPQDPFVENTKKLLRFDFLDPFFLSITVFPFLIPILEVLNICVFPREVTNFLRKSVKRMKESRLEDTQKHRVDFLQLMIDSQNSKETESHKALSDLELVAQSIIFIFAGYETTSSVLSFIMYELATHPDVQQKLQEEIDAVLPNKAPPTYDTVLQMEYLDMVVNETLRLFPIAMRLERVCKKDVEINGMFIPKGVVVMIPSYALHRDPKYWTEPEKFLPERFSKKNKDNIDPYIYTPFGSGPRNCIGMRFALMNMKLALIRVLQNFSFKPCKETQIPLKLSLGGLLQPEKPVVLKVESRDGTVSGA
Cytochrome P450 1A2 (Homo sapiens), sequence (P05177 whole entry, looked up): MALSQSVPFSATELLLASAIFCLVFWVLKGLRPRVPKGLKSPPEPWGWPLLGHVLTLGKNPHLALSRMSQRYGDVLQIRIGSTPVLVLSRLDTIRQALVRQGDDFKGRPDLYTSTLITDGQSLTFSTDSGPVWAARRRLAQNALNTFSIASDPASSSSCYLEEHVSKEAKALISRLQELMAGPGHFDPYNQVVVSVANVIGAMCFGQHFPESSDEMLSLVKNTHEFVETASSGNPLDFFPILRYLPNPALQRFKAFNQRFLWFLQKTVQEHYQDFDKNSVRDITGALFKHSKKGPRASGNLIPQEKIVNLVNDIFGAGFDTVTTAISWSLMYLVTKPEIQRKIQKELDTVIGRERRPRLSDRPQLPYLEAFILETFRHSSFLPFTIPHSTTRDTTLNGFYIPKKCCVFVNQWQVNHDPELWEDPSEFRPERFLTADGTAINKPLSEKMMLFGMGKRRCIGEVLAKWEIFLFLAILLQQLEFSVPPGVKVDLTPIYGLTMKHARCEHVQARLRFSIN
Thyrotropin-releasing hormone receptor (Homo sapiens), sequence (P34981 whole entry, looked up): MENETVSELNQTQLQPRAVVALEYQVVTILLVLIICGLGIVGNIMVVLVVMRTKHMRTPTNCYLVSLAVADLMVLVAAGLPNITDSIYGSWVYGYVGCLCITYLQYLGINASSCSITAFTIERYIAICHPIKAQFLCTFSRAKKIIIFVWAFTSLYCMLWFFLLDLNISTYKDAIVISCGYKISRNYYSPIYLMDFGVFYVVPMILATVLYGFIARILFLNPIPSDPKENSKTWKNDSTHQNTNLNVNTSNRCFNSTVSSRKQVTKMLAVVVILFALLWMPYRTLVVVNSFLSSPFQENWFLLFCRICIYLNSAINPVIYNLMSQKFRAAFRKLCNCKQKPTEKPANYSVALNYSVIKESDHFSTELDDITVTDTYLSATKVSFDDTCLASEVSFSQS
Nuclear receptor subfamily 1 group I member 2 (Rattus norvegicus), sequence (Q9R1A7 whole entry, looked up): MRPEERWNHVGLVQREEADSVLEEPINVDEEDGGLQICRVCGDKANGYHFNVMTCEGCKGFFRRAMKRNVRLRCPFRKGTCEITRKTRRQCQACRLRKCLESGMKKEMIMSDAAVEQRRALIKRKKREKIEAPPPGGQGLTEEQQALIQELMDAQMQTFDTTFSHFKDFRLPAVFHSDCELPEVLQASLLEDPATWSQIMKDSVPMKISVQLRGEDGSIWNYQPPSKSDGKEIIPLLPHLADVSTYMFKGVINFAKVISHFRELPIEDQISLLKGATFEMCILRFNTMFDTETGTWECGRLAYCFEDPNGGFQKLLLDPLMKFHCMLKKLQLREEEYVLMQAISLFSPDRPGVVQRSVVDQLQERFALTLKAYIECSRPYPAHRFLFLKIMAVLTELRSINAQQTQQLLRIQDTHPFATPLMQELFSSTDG
Cytochrome P450 2D6 (Homo sapiens), sequence (P10635 whole entry, looked up): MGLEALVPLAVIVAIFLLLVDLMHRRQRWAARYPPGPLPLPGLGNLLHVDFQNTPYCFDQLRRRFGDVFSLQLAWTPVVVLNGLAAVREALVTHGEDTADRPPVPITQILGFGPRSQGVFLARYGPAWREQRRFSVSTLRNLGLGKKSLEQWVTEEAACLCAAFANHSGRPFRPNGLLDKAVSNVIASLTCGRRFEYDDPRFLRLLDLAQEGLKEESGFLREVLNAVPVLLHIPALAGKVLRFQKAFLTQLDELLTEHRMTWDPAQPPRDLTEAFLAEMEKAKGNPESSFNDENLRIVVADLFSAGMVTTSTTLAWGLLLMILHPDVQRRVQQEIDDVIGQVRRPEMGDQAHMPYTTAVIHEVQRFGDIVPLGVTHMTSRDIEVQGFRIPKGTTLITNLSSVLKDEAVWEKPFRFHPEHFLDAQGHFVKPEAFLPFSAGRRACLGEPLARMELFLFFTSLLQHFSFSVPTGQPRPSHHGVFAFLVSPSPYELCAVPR

CCC(=O)CC
inactive: outcome [1] | outcome [2] | outcome [3] | outcome [4] | Potency [5] | outcome [6] | Potency [7] | Potency [8] | Potency [9] | Potency [10] | Potency [11] | Potency [12]

CCCC(=O)Nc1ccc(OCC(O)CNC(C)C)c(C(C)=O)c1 (centres undefined)
inactive: outcome [1] | outcome [3] | outcome [4] | Potency [5] | outcome [13] | outcome [6] | Potency [7] | max activation [14] -1.06% | Potency [15] | Potency [16] | Potency [9] | Potency [11] | Potency [12]

OCC1(CO)COCOC1
inactive: outcome [1] | outcome [2] | outcome [3] | Potency [5] | outcome [13] | outcome [6] | Potency [7] | Potency [8] | Potency [10] | Potency [17] | Potency [11] | Potency [12]

CN1C[C@@H]2C[C@H]1CN2c1cc2c(cc1F)c(=O)c(C(=O)O)cn2C1CC1
inactive: activation [1] 0.101% [at 15.8 µM] | activity, negative = inhibition [2] 1.83% [at 10.5 µM] | activity change, negative = cytotoxicity [3] -0.63% [at 19 µM] | caspase activation [4] -0.0526% [at 19 µM] | activity change, negative = cytotoxicity [5] -0.0368% [at 19 µM] | activity change, negative = cytotoxicity [6] -1.05% [at 19 µM] | activation [7] -18.6% [at 19 µM] | max activation [14] -1.05% | Potency [15] | Potency [16] | activity change, negative = inhibition [10] 8.53% [at 23.6 µM] | activity change, negative = inhibition [17] -8.84% [at 23.6 µM] | activity change, negative = inhibition [11] 0.182% [at 15.8 µM] | activity change, negative = inhibition [12] 4.83% [at 23.6 µM]

CC1(C)Cc2cccc(N)c2O1
inactive: outcome [1] | outcome [2] | outcome [3] | Potency [5] | outcome [13] | outcome [6] | Potency [11]
active: Potency [7] 34.4 µM | Potency [9] 17.8 µM | Potency [10] 11.2 µM | Potency [12] 7.96 µM

O=C1CCCCO1
inactive: outcome [1] | outcome [2] | outcome [3] | outcome [4] | Potency [5] | outcome [13] | outcome [6] | Potency [7] | Potency [8] | Potency [11] | Potency [12]

CCO[Si](CC)(OCC)OCC
active: Potency [7] 15.4 µM | Potency [12] 7.1 µM
inactive: outcome [1] | outcome [2] | outcome [3] | outcome [4] | Potency [5] | outcome [6] | Potency [17] | Potency [11]

CCCCCC/C=C/C(=O)OC
inactive: outcome [1] | outcome [3] | outcome [4] | Potency [5] | outcome [13] | outcome [6] | Potency [7] | Potency [8] | Potency [9] | Potency [10] | Potency [17] | Potency [11] | Potency [12]

OCCN1CCOCC1
inactive: outcome [1] | outcome [2] | outcome [3] | outcome [4] | Potency [5] | outcome [13] | outcome [6] | Potency [7] | Potency [8] | Potency [10] | Potency [17] | Potency [11] | Potency [12]

CCCCSCCCC
active: Potency [10] 63.3 µM
inactive: outcome [1] | outcome [2] | outcome [3] | outcome [4] | Potency [5] | outcome [13] | outcome [6] | Potency [7] | Potency [8] | Potency [17] | Potency [11] | Potency [12]

O=C(O)CNC(=O)CNC(=O)CNC(=O)CSC(=O)c1ccccc1
inactive: outcome [1] | outcome [2] | outcome [3] | outcome [4] | outcome [13] | outcome [6] | Potency [7] | Potency [8] | Potency [9] | Potency [10] | Potency [17] | Potency [11] | Potency [12]

OC1(c2ccc(Cl)cc2)CCNCC1
inactive: outcome [1] | outcome [2] | outcome [3] | outcome [4] | Potency [5] | outcome [13] | outcome [6] | Potency [7] | Potency [11] | Potency [12]

C/C(=C1\CCOC(=O)S1)N(C=O)Cc1cnc(C)nc1N
inactive: outcome [1] | outcome [2] | outcome [3] | outcome [4] | Potency [5] | outcome [13] | outcome [6] | Potency [7] | Potency [10] | Potency [17] | Potency [11]
active: Potency [8] 13.8 µM | Potency [12] 15.5 µM

CCNC(=O)NCc1cccc(Cl)c1
inactive: outcome [1] | outcome [3] | outcome [4] | Potency [5] | outcome [13] | outcome [6] | Potency [7] | max activation [14] -1.55% | Potency [15] | Potency [16] | Potency [8] | Potency [9] | Potency [10] | Potency [17] | Potency [11]

OC[C@H]1O[C@@H](O[C@@H]2[C@@H](CO)O[C@](O)(CO)[C@H]2O)[C@H](O)[C@@H](O)[C@H]1O
inactive: outcome [1] | outcome [2] | outcome [3] | outcome [4] | Potency [5] | outcome [6] | Potency [7] | max activation [14] -1.58% | Potency [15] | Potency [16] | Potency [8] | Potency [9] | Potency [10] | Potency [17] | Potency [11] | Potency [12]

C=C(C)C1CC=C(C)C(=O)C1 (centres undefined)
inactive: outcome [1] | outcome [3] | outcome [4] | Potency [5] | outcome [13] | outcome [6] | Potency [7] | Potency [8] | Potency [9] | Potency [10] | Potency [17] | Potency [11] | Potency [12]

Cn1c(=O)c2c(ncn2CCO)n(C)c1=O
inactive: outcome [1] | outcome [2] | outcome [3] | Potency [5] | outcome [13] | outcome [6] | Potency [7] | Potency [8] | Potency [10] | Potency [11] | Potency [12]

CC1=NN(c2ccc(S(=O)(=O)O)cc2)C(=O)C1
active: Potency [9] 79.6 µM
inactive: outcome [1] | outcome [2] | outcome [3] | Potency [5] | outcome [13] | outcome [6] | Potency [7] | Potency [8] | Potency [10] | Potency [17] | Potency [11] | Potency [12]

CC(=O)O[Si](C)(OC(C)=O)OC(C)=O
inactive: outcome [1] | outcome [3] | outcome [4] | Potency [5] | outcome [13] | outcome [6] | Potency [7] | Potency [8] | Potency [9] | Potency [10] | Potency [17] | Potency [11]
active: Potency [12] 5.15 µM
